Screens (PubChem)
TTR transcr act: TTR transcription activation, primary screen. SH-SY5Y TTR promoter Gaussia luciferase, luminescence; 100% = recombinant luciferase protein wells. activation, % at 16.7 µM. actives 1.3% (n = 92,000);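 active means activation above the mean of all tested compounds plus 3 SD, cut at about 9.5% in these data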;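 further: cells exposed to compounds for one day before reading; 0% = median of all test compound wells on the plate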
HuH7 TTR inh: decreases TTR transcription in HuH7 cells in activator counter-screen. HuH7 TTR promoter-Gaussia luciferase reporter, luminescence. actives 4% (n = 1,100). shares compounds with TTR transcr act. inhibition, % at 16.7 µM. AID 1117279;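 active means average inhibition above the solvent-only control wells' mean plus 3 SD, cut at about 15% in these data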;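 further: 0% = cells with DMSO only and 100% = cells with inhibitor control FD; inhibitors lower well luminescence so higher value means more inhibition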
TTR up confirm: confirmation of human transthyretin transcription activators; shares compounds with TTR transcr act; activation, % at 16.7 µM; 1,100 tested, under 10 active; SHSY5Y TTR promoter Gaussia luciferase, luminescence; 100% = purified Lucia enzyme wells, no cells; AID 1117280;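 active means mean activation above a set limit taken from the earlier primary screen, cut at about 11% in these data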;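 further: 0% = DMSO-treated cells and 100% = recombinant Lucia luciferase without cells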
* hit, by the source's call. This excerpt belongs to a sample that is enriched for hits.

SMILES | TTR transcr act | others
O=C(COC(=O)c1ccc(F)cc1F)Nc1ccc2[nH]c(=O)[nH]c2c1 | 0
C[C@@H]1CN([C@@H](C)CO)C(=O)CCCn2nncc2CO[C@@H]1CN(C)C(=O)c1ccc(N2CCN(C)CC2)cc1 | -1
CC(CCc1ccccc1)NC(=O)Cc1ccc(Br)cc1 (centres undefined) | 0
Cc1ccc([C@H]2C[C@H](n3cc(-c4ccc(F)cc4)nn3)[C@@H](O)CN2C(=O)C2CCCCC2)cc1 | 6
O=C(O)CCNS(=O)(=O)c1ccccc1 | 0
Cn1ncc(Cl)c1C(=O)Nc1ccc(CN2CCCCC2)cc1 | -1
Nc1[nH]c(C(=O)c2ccccc2)c(-c2cccnc2)c1C(=O)NCCc1c[nH]c2ccccc12 | -1
CCOC(=O)c1c(C)[nH]c(C)c1C(=O)COC(=O)c1ccc(O)cc1 | -1
COc1ccccc1N(C(=O)CNC(=O)c1ccco1)C(C(=O)NC1CCCC1)c1ccco1 (centres undefined) | -1
Cc1nc(C)c(-c2ccc(SCc3ccc(Cl)cc3)nn2)s1 | -2
Cc1ccc(SCC(=O)OCc2csc(CC(=O)Nc3ccccc3C)n2)cc1C | 1
O=C(CNC(=O)c1ccccc1F)NCCc1ccc(Cl)cc1Cl | 3
COC(=O)c1ccc(Cn2ccc3ccc(-c4ccc5ccn(C(=O)c6ccccc6C)c5c4)cc32)cc1 | 0
CCOc1nc(C)cc(C)c1S(=O)(=O)c1cccc(Cl)c1 | 2
CCC(C)[C@H](NC(=O)C1(c2ccccc2)CCN(C(=O)OC(C)(C)C)CC1)C(=O)N[C@@H](C(=O)O)c1ccccc1 (some centres undefined) | -1
O=C(c1cccc(Cl)c1)N1CCC2CC1c1cc(N3CCOCC3)ccc12 (centres undefined) | 0
CCCCCCc1nc2nc(Cl)c(Cl)nc2[nH]1 | 2
CC1Cc2ccccc2N1C(=O)COC(=O)c1ccc([N+](=O)[O-])o1 (centres undefined) | 0
CCOC(=O)CCCCC(=O)NC(CO)C(=O)NC (centres undefined) | 9.9* | HuH7 TTR inh=-5;TTR up confirm=0
CC(c1cccnc1)N(C(=O)Nc1ccccc1)C1CCCCC1 (centres undefined) | 1
Cc1cc(Cl)cc(C)c1OCCNCc1ccccc1 | -2
COc1ccc(C2c3cc(OC)c(OC)cc3CC3C(=O)OCC32)cc1OC (centres undefined) | -1
COc1ccc(C(=O)Nc2c(N)nc(SCC(=O)NCC3CCCO3)[nH]c2=O)cc1OC (centres undefined) | -1
Oc1ccccc1C1NN=C(c2ccccc2)S1 (centres undefined) | -1
Cc1noc(C)c1COc1ccc(C(=O)Nc2ccccn2)cc1 | 0
SMILES | TTR transcr act | others
Cc1cc(C)n2c(=O)[nH]nc2c1 | 2
Nc1c(C(=O)NCC2CCCO2)c2nc3ccccc3nc2n1-c1ccccc1 (centres undefined) | 11* | HuH7 TTR inh=-15;TTR up confirm=0
CN(C(=O)c1ccc(NC(=O)Cc2ccc(NC(=O)C3CCN(C(=O)c4ccccc4)CC3)cc2)cc1)C1CCCC1 | 6
O=S(=O)(NCCNc1nccc(C(F)(F)F)n1)c1ccccc1 | 9.8* | HuH7 TTR inh=-13;TTR up confirm=1
Cc1ccc2oc(C(=O)N(C)CCC(O)c3ccccc3)c(C)c2c1 (centres undefined) | 0
CC1CCCN(c2ccc(C(=O)Nc3cccnc3)cc2[N+](=O)[O-])C1 (centres undefined) | -1
CCOC(=O)/C=C/C(=O)Nc1ccc(S(=O)(=O)Nc2cc(OC)nc(OC)n2)cc1 | 0
CCc1ccccc1NC(=O)[C@@H]1CCCN1S(=O)(=O)c1cccc2cccnc12 | 1
COc1ccc(/C(C)=N/NC(=O)c2cc(C)[nH]n2)c(OC)c1 | -1
COc1cccc(OCC(=O)Nc2ccccc2C(=O)Nc2ccc(C(=O)O)cc2)c1 | 1
COc1ccc2[nH]cc(C(=O)CN3CCC(C)CC3)c2c1 | 0
COC(=O)Cn1nc(-c2ccccc2)c2cccc(C(F)(F)F)c21 | -1
COCCCNC(=O)C[C@@H]1C[C@@]2(C(=O)OC)CCCCC=C2N(CCc2ccc(OC)c(OC)c2)C1=O | 36* | HuH7 TTR inh=-5;TTR up confirm=1
CCN(CC(=O)NC(C)C)Cc1nc2sc3c(c2c(=O)[nH]1)CCC3 | 13* | HuH7 TTR inh=-20;TTR up confirm=-1
COc1ccc(Cc2nc3ccc(C(=O)NCc4cc(C)no4)cc3o2)cc1OC | 9.9* | HuH7 TTR inh=1;TTR up confirm=0
CCN1C[C@@H]2[C@@H]3C(=O)N(Cc4ccccc4)C(=O)[C@@H]3[C@](CC)(C1=O)N2C(=O)c1ccc(C(C)(C)C)cc1 | -3
O=C(N/C(=C/c1cccnc1)C(=O)N1CCOCC1)c1ccccc1Cl | -1
CCOC(=O)c1sc(N)nc1-c1ccccc1 | 1
CCN(CC)C(=O)C1=C(C)N(CCC2=CCCCC2)C(=O)C(CC(=O)NCCCCc2ccccc2)C1 (centres undefined) | -2
COC(=O)N[C@H]1CC=C[C@@H]1Cc1cccc(Oc2ccccc2)c1 | 2
CN(C)c1ccc(C(C(=O)NC2CCCC2)N(C(=O)c2ccco2)C2CC2)cc1 (centres undefined) | -1
Cc1nn2cc(-c3cccc(Cl)c3)cnc2c1Cl | -1
CN(CC(=O)NCc1ccc2c(c1)OCO2)S(=O)(=O)c1ccc(F)cc1 | -1
CC(O)CCC(=O)NNC1CC(=O)N(c2ccccc2)C1=O (centres undefined) | 3
COC(=O)c1ccccc1NC(=O)c1nc2nc(C)cc(C(F)F)n2n1 | 9.8* | HuH7 TTR inh=-9;TTR up confirm=0
SMILES | TTR transcr act | others
O=C(CCCCC(=O)OCC1COCO1)OCC1COCO1 (centres undefined) | 10* | HuH7 TTR inh=-2;TTR up confirm=0
Cc1ccc(S(=O)(=O)N2[C@H](CC(=O)OCc3ccccc3)OC[C@@H]2C)cc1 | -2
Cc1oc(-c2ccccc2)cc1C(=O)NC1CCN(Cc2ccccc2)CC1 | 9.8* | HuH7 TTR inh=0;TTR up confirm=0
Cn1c(=O)c2cccnc2c(=O)n1C | -2
CCN(CC)CCCNC(=S)N(Cc1ccco1)Cc1cc2cc3c(cc2[nH]c1=O)OCCO3 | 1
COC(=O)c1cccc(Cn2ccc3ccc(-c4ccc5ccn(C(=O)c6ccccc6)c5c4)cc32)c1 | 0
Cc1nc(-c2ccc(F)cc2)c(CC(=O)N(C)CC(=O)Nc2ccc(Cl)c(C(F)(F)F)c2)s1 | -1
O=C(CN1CCC(NC(=O)c2ccccc2Cl)CC1)NCc1ccccc1 | 0
CCOC(=O)C1(Cc2ccc(OC)cc2)CCN(C(=O)Cn2cnnn2)CC1 | 1
Cn1c(-c2cccc([N+](=O)[O-])c2)cnc1NCc1cccc([N+](=O)[O-])c1 | 0
COc1ccc(C(=O)Nc2ccc(C)cn2)c(OC)c1 | -3
COc1ccc(C(OC(=O)c2ccco2)C(=O)NC(C)(C)C)cc1 (centres undefined) | 26* | HuH7 TTR inh=-2;TTR up confirm=-1
O=C(NC(=O)N1CCCC1)c1csnn1 | 2
Cc1ccc(S(=O)(=O)NC[C@H]2CN(S(=O)(=O)c3ccc(C)cc3)[C@@H](Cc3ccccc3)CO2)cc1 | -2
COc1cc(Cl)c(C)cc1NC(=O)c1ccccc1-n1cnnn1 | -1
CSc1nc(O)c(C(c2ccccc2Cl)c2c(O)nc(SC)[nH]c2=O)c(=O)[nH]1 | 2
Cc1c(C(=O)N2CCN(S(=O)(=O)c3ccccc3)CC2)oc2ccc(Br)cc12 | 31* | HuH7 TTR inh=-19;TTR up confirm=0
CCOC(=O)c1ccc(NC(=S)N2CCN(C)CC2)cc1 | 0
Cn1cnnc1SCC(=O)Nc1ccccc1 | 0
CCN1CCN(c2nc3ccccc3nc2NS(=O)(=O)c2ccc(NC(C)=O)cc2)CC1 | 12* | HuH7 TTR inh=-9;TTR up confirm=0
COC(=O)COc1cccc(-n2cnnn2)c1 | 11* | HuH7 TTR inh=-9;TTR up confirm=1
